Data on three molecules can be found in PubChem BioAssay AID651871 (Sanford-Burnham Center for Chemical Genomics, 2012).

Values joined by “and” are separate entries in the source; they are usually repeats but may differ in a detail not shown here. Identical values can stand only once.

The assay has as its system HL-1. In words: cardiomyocyte survival under oxidative or metabolic stress – cell-based, panel, H9c2 and HL-1, ATP luminescence, set 2, SAR follow-up (AID 651871).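 Note: cells exposed to stressor for 2 h before ATP readout; reference of the scale not given here.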 The following applies: H9c2/HL-1 cardiomyocytes, 2-deoxyglucose stress, with 2-deoxyglucose, run 14, at 79 µM (top of the series).
Regarding `CCOC(=O)c1cccc(NC(=O)CNC(=O)c2cc(-c3cc(OC)c(OC)c(OC)c3)nc3ccccc23)c1`, the activity (protection/inhibition) was found to be 83.5%.

As for `COc1ccc2nc(-c3cc(OC)c(OC)c(OC)c3)cc(C(=O)NCC(=O)Nc3ccc(C(C)=O)cc3)c2c1`, the activity (protection/inhibition) was 66%.

For `COc1ccc2c(c1OC)C(=O)N1c3ccccc3C(=O)N(Cc3cccc(Cl)c3Cl)C21` (stereo not drawn), the activity (protection/inhibition) is 56.3% and -4.31%.
